Test results as given in PubChem BioAssay AID1159580 (chemical genetic matrix, 2015).
Where “and” joins values, the source holds several entries; their conditions need not be identical. Equal values may be shown once. The campaign covered roughly 5,500 compounds. About 2,000 (36%) were called active. Roughly 18% stayed inconclusive and do not appear here. Rule as the data show it: active = normalized growth mostly below about 0.91 (no sharp cut-off); inconclusive = no clear call, values can overlap the other calls; inactive = mostly above about 0.92. The list shows a part of the results.

Assay: chemical genetic growth profiling, strain panel (AID 1159580);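 also: tested at 20 µM; growth read once vehicle control cultures reached saturation at 30 °C; 1 = growth at the plate median or of vehicle wells; lower values mean less growth of the strain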
Details: S. cerevisiae deletion strains, growth OD

Measured: normalized growth

CC1(C)S[C@@H]2[C@H](NC(=O)[C@@H](N)c3ccc(O)cc3)C(=O)N2[C@H]1C(=O)O
inactive: locus YAL013W, strain DEP1, stronger effect = lower value 1.01 | locus YAL021C, strain ccr4, stronger effect = lower value 0.97 | locus YAL026C, strain drs2, stronger effect = lower value 0.976 | locus YAL030W, strain snc1, stronger effect = lower value 0.999 | locus YBL061C, strain skt5, stronger effect = lower value 1.01 | locus YBR009C, strain hhf1, stronger effect = lower value 0.951 | locus YBR021W, strain FUR4, stronger effect = lower value 1 | locus YBR023C, strain chs3, stronger effect = lower value 0.996 | locus YBR171W, strain sec66, stronger effect = lower value 0.987 | locus YBR229C, strain ROT2, stronger effect = lower value 1 | locus YBR231C, strain swc5, stronger effect = lower value 1 | locus YBR279W, strain paf1, stronger effect = lower value 0.99 | locus YCL011C, strain gbp2, stronger effect = lower value 0.988 | locus YCL016C, strain dcc1, stronger effect = lower value 0.992 | locus YCL029C, strain bik1, stronger effect = lower value 1.01 | locus YCL069W, strain vba3, stronger effect = lower value 0.989 | locus YCR088W, strain abp1, stronger effect = lower value 0.983 | locus YDL005C, strain med2, stronger effect = lower value 0.993 | locus YDL035C, strain GPR1, stronger effect = lower value 1.02 | locus YDL040C, strain nat1, stronger effect = lower value 0.995 | locus YDL074C, strain BRE1, stronger effect = lower value 1.01 | locus YDL101C, strain DUN1, stronger effect = lower value 1.01 | locus YDL185W, strain tfp1, stronger effect = lower value 0.997 | locus YDL192W, strain arf1, stronger effect = lower value 1 | locus YDR001C, strain nth1, stronger effect = lower value 0.964 | locus YDR069C, strain doa4, stronger effect = lower value 1.01 | locus YDR101C, strain arx1, stronger effect = lower value 1 | locus YDR137W, strain rgp1, stronger effect = lower value 0.938 | locus YDR159W, strain sac3, stronger effect = lower value 0.991 | locus YDR162C, strain NBP2, stronger effect = lower value 1.03 | locus YDR195W, strain ref2 0.98 | locus YDR297W, strain sur2, stronger effect = lower value 0.998 | locus YDR318W, strain mcm21, stronger effect = lower value 0.998 | locus YDR334W, strain swr1, stronger effect = lower value 0.982 | locus YDR335W, strain msn5, stronger effect = lower value 0.996 | locus YDR388W, stronger effect = lower value 1.01 | locus YDR392W, strain spt3, stronger effect = lower value 0.936 | locus YDR502C, strain sam2, stronger effect = lower value 0.999 | locus YEL003W, strain gim4, stronger effect = lower value 0.991 | locus YEL037C, strain rad23, stronger effect = lower value 0.983 | locus YEL061C, strain CIN8 (second series), stronger effect = lower value 0.988 | locus YEL061C, strain CIN8, stronger effect = lower value 1.01 | locus YER015W, strain faa2, stronger effect = lower value 0.998 | locus YER016W, strain bim1, stronger effect = lower value 0.967 | locus YER110C, stronger effect = lower value 1.01 | locus YER111C, strain swi4, stronger effect = lower value 0.98 | locus YER155C, strain BEM2 (second series), stronger effect = lower value 0.996 | locus YER155C, strain BEM2, stronger effect = lower value 1 | locus YER167W, strain BCK2, stronger effect = lower value 1.01 | locus YFR010W, strain ubp6, stronger effect = lower value 0.987 | locus YGL078C, strain dbp3, stronger effect = lower value 1 | locus YGL086W, strain mad1, stronger effect = lower value 0.994 | locus YGL167C, strain pmr1, stronger effect = lower value 1.01 | locus YGL173C, strain kem1, stronger effect = lower value 1.02 | locus YGL227W, strain vid30, stronger effect = lower value 1 | locus YGL240W, strain doc1, stronger effect = lower value 1.02 | locus YGL248W, strain PDE1, stronger effect = lower value 1.02 | locus YGL253W, strain hxk2, stronger effect = lower value 0.99 | locus YGR078C, strain PAC10, stronger effect = lower value 1 | locus YGR135W, strain pre9, stronger effect = lower value 0.986 | locus YGR252W, strain gcn5, stronger effect = lower value 0.954 | locus YHR013C, strain ard1, stronger effect = lower value 1.03 | locus YHR027C, strain rpn1, stronger effect = lower value 0.989 | locus YHR030C, strain SLT2, stronger effect = lower value 1.01 and 1.03 | locus YHR079C, strain IRE1 (second series), stronger effect = lower value 0.996 | locus YHR079C, strain IRE1, stronger effect = lower value 1.06 | locus YHR094C, strain hxt1, stronger effect = lower value 1 | locus YHR129C, strain ARP1, stronger effect = lower value 1.01 | locus YHR142W, strain chs7, stronger effect = lower value 0.982 | locus YHR200W, strain rpn10, stronger effect = lower value 0.995 | locus YIL066C, strain RNR3, stronger effect = lower value 1.03 | locus YIL073C, strain SPO22, stronger effect = lower value 1.04 | locus YIL125W, strain kgd1, stronger effect = lower value 1 | locus YIR030C, strain dcg1, stronger effect = lower value 1 | locus YJL092W, strain hpr5, stronger effect = lower value 0.991 | locus YJL095W, strain BCK1 (second series), stronger effect = lower value 0.983 | locus YJL095W, strain BCK1, stronger effect = lower value 1.02 and 1.06 | locus YJL115W, strain asf1, stronger effect = lower value 0.979 | locus YJL129C, strain trk1, stronger effect = lower value 1 | locus YJL134W, strain LCB3, stronger effect = lower value 1.01 | locus YJL154C, strain vps35, stronger effect = lower value 0.991 | locus YJL164C, strain tpk1, stronger effect = lower value 0.995 | locus YJL166W, strain qcr8, stronger effect = lower value 1.02 | locus YJL168C, strain set2, stronger effect = lower value 0.997 | locus YJL187C, strain SWE1 (second series), stronger effect = lower value 1.01 | locus YJL187C, strain SWE1, stronger effect = lower value 0.998 | locus YJR043C, strain POL32, stronger effect = lower value 1.01 | locus YJR066W, strain TOR1, stronger effect = lower value 1.01 | locus YJR075W, strain HOC1, stronger effect = lower value 1.02 | locus YKL009W, strain mrt4, stronger effect = lower value 1.02 | locus YKL068W, stronger effect = lower value 1 | locus YKL085W, strain MDH1 (second series), stronger effect = lower value 1.01 | locus YKL085W, strain MDH1, stronger effect = lower value 1.01 | locus YKL160W, strain elf1, stronger effect = lower value 1.01 | locus YKR001C, strain vps1, stronger effect = lower value 0.982 | locus YKR026C, strain gcn3, stronger effect = lower value 1.07 | locus YKR091W, strain srl3, stronger effect = lower value 1 | locus YLL001W, strain dnm1, stronger effect = lower value 1.02 | locus YLL026W, stronger effect = lower value 0.992 | locus YLL041C, strain sdh2, stronger effect = lower value 0.999 | locus YLR027C, strain aat2, stronger effect = lower value 0.993 | locus YLR039C, strain RIC1, stronger effect = lower value 1 | locus YLR058C, strain SHM2, stronger effect = lower value 1.01 | locus YLR102C, strain apc9, stronger effect = lower value 0.997 | locus YLR113W, strain HOG1, stronger effect = lower value 1.04 | locus YLR221C, strain rsa3, stronger effect = lower value 0.991 | locus YLR258W, strain gsy2, stronger effect = lower value 0.991 | locus YLR262C, strain YPT6 (second series), stronger effect = lower value 0.975 | locus YLR262C, strain YPT6, stronger effect = lower value 1.09 | locus YLR268W, strain sec22, stronger effect = lower value 1.01 | locus YLR320W, strain mms22, stronger effect = lower value 0.987 | locus YLR330W, strain CHS5, stronger effect = lower value 1.01 | locus YLR342W, strain FKS1 (second series), stronger effect = lower value 0.974 | locus YLR342W, strain FKS1, stronger effect = lower value 1.01 | locus YLR357W, strain rsc2, stronger effect = lower value 1.02 | locus YLR370C, strain arc18, stronger effect = lower value 0.999 | locus YLR371W, strain rom2, stronger effect = lower value 0.991 | locus YLR384C, strain iki3, stronger effect = lower value 0.989 | locus YLR418C, strain cdc73, stronger effect = lower value 0.994 | locus YML016C, strain PPZ1, stronger effect = lower value 1.01 | locus YML032C, strain rad52, stronger effect = lower value 1.01 | locus YML120C, strain ndi1, stronger effect = lower value 0.997 | locus YML124C, strain tub3, stronger effect = lower value 0.985 | locus YMR058W, strain fet3, stronger effect = lower value 0.995 | locus YMR078C, strain ctf18, stronger effect = lower value 0.994 | locus YMR125W, strain sto1, stronger effect = lower value 0.998 | locus YMR129W, stronger effect = lower value 0.988 | locus YMR205C, strain PFK2, stronger effect = lower value 1 | locus YMR223W, strain ubp8, stronger effect = lower value 0.997 | locus YMR231W, strain pep5, stronger effect = lower value 1 | locus YMR263W, strain SAP30, stronger effect = lower value 1 | locus YMR307W, strain GAS1, stronger effect = lower value 0.969 | locus YNL067W, strain RPL9B, stronger effect = lower value 1.01 | locus YNL071W, strain lat1, stronger effect = lower value 0.984 | locus YNL153C, strain GIM3, stronger effect = lower value 1 | locus YNL183C, strain NPR1, stronger effect = lower value 1 | locus YNL209W, strain ssb2, stronger effect = lower value 0.995 | locus YNL233W, strain BNI4, stronger effect = lower value 1.02 | locus YNL248C, strain rpa49, stronger effect = lower value 1.03 | locus YNL250W, strain rad50, stronger effect = lower value 1 | locus YNL271C, strain bni1, stronger effect = lower value 1 | locus YNL298W, strain CLA4, stronger effect = lower value 0.984 | locus YNL307C, strain MCK1, stronger effect = lower value 1.03 | locus YNL322C, strain KRE1 (second series), stronger effect = lower value 1 | locus YNL322C, strain KRE1, stronger effect = lower value 1.01 | locus YNR049C, strain mso1, stronger effect = lower value 0.985 | locus YNR052C, strain pop2, stronger effect = lower value 0.999 | locus YOL012C, strain htz1 1.31 | locus YOL147C, strain pex11, stronger effect = lower value 1.01 | locus YOR001W, strain rrp6, stronger effect = lower value 0.997 | locus YOR061W, strain CKA2, stronger effect = lower value 1.02 | locus YOR069W, strain VPS5, stronger effect = lower value 1.01 | locus YOR070C, strain gyp1, stronger effect = lower value 0.999 | locus YOR080W, strain dia2, stronger effect = lower value 1.01 | locus YOR083W, strain WHI5, stronger effect = lower value 1.03 | locus YOR106W, strain vam3, stronger effect = lower value 1 | locus YOR136W, strain idh2, stronger effect = lower value 0.994 | locus YOR144C, strain elg1, stronger effect = lower value 0.991 | locus YOR184W, strain ser1, stronger effect = lower value 1.03 | locus YOR231W, strain MKK1, stronger effect = lower value 1.05 | locus YOR265W, strain rbl2, stronger effect = lower value 0.997 | locus YOR270C, strain vph1, stronger effect = lower value 0.962 | locus YOR290C, strain snf2, stronger effect = lower value 0.975 | locus YOR316C, strain cot1, stronger effect = lower value 0.999 | locus YPL051W, strain arl3, stronger effect = lower value 1.01 | locus YPL078C, strain atp4, stronger effect = lower value 1.01 | locus YPL106C, strain sse1, stronger effect = lower value 0.974 | locus YPL240C, strain hsp82, stronger effect = lower value 0.993 | locus YPL241C, strain CIN2, stronger effect = lower value 1.01 | locus YPL256C, strain CLN2, stronger effect = lower value 1.05 | locus YPR119W, strain clb2, stronger effect = lower value 1 | locus YPR141C, strain kar3, stronger effect = lower value 1.03 | locus YPR163C, strain tif3, stronger effect = lower value 1 | locus YPR167C, strain met16, stronger effect = lower value 0.998 | strain wtn01, stronger effect = lower value 0.976
